Screens deposited in PubChem BioAssay by NMMLSC.
Hits are enriched below; roughly 1.8% of the tested compounds scored in any of these assays.
MEP2 TOR yeast – alters MEP2-GFP fluorescence in TOR pathway yeast screen; S. cerevisiae MEP2-GFP strain, flow cytometry GFP, 3 h; 100% = DMSO control level; GFP response vs DMSO, % at 10 µM; 330,000 compounds, 0.51% hits;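 active = GFP response versus DMSO above a set limit, roughly screen mean plus 3 SD, cut at about 180% in these data; inconclusive = fewer than 70 cells counted for a yeast strain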;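 note: median GFP fluorescence of the barcode-gated MEP2-GFP cells per well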
Myeloid diff 2 – compounds promoting myeloid differentiation; ER-HoxA9 myeloid progenitors, lysozyme-GFP differentiation, flow cytometry; calls only at 10 µM; 360,000 compounds, 1% hits; AID 624256;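 active = normalized GFP-positive differentiation at or above the plate's own cutoff, the solvent-only control mean plus 3 SD; inconclusive = no clear call, values can overlap the other calls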;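 note: cells exposed to compound for four days before flow analysis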
LAP4-GFP MLPCN – modulators of TOR pathway LAP4-GFP in S. cerevisiae. S. cerevisiae LAP4-GFP multiplex, flow cytometry GFP, 3 h; median GFP as percent of DMSO wells. GFP response vs DMSO, % at 10 µM. 320,000 compounds, 0.34% hits;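 active = GFP response vs DMSO above a set limit, about the screen mean plus 3 SD, cut at about 150% in these data; inconclusive = under 70 cell events counted for the yeast strain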
CIT2-GFP yeast – yeast TOR pathway CIT2-GFP modulation; S. cerevisiae CIT2-GFP strain, flow cytometry, 3 h; 100 means same as DMSO wells; GFP response vs DMSO, % at 10 µM; 320,000 compounds, 0.065% hits;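 active = GFP response relative to DMSO above a set limit, near the screen mean plus 3 SD, cut at about 150% in these data; inconclusive = Fewer than 70 cells measured for a yeast strain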;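 note: ratio of well median GFP fluorescence to mean of DMSO wells on the plate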
RPL19A TOR yeast – modulators of TOR pathway RPL19A-GFP in S. cerevisiae. S. cerevisiae RPL19A-GFP strain, flow cytometry, 3 h; hits give low values. percent response vs DMSO, % at 10 µM. 330,000 compounds, 0.3% hits. AID 2025;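 active = percent response vs DMSO below 50%; inconclusive = fewer than 70 events counted for the yeast strain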;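 note: median channel GFP fluorescence of the barcoded RPL19A-GFP strain; ratio of sample median GFP to plate DMSO average so 100% = DMSO; lower means less RPL19A-GFP as with rapamycin TOR inhibition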
AGP1 TOR yeast – alters AGP1-GFP fluorescence in TOR pathway yeast screen; S. cerevisiae AGP1-GFP multiplex flow cytometry, 3 h; GFP as percent of DMSO wells; GFP response vs DMSO, % at 10 µM; 320,000 compounds, 0.02% hits; AID 2066;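 active = GFP response relative to DMSO above a set limit, near screen average plus 3 SD, cut at about 150% in these data; inconclusive = fewer than 70 cells counted for the yeast strain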;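 note: median GFP channel fluorescence of the gated AGP1 strain per well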
* hit, by the source's call; i = inactive; ? = inconclusive; . = not tested or not shown; + = active, no number; [ ] = remark or other dose.

SMILES	MEP2 TOR yeast	Myeloid diff 2	LAP4-GFP MLPCN	CIT2-GFP yeast	RPL19A TOR yeast	AGP1 TOR yeast
Cc1cc(C(=O)N/N=C/c2ccc([N+](=O)[O-])cc2)c2ccccc2n1	97	+	103	90	99	95
COc1ccc(S(=O)(=O)N2CC(C(=O)O)Oc3ccc(Cl)cc32)cc1 (stereo unspecified)	108	+	88	104	104	103
CC(NCCS(=O)(=O)c1ccc(Cl)cc1)c1cccc(Cl)c1 (stereo unspecified)	208*	i	94	96	67	51
O=C(COC(=O)c1ccco1)c1ccccc1	105	i	103	109	103	109
CN1C(=O)/C(=C/c2ccc(-c3ccccc3[N+](=O)[O-])o2)SC1=Nc1ccc(Cl)c(C(=O)O)c1	126	i	60	?	41*[may fluoresce violet]	?
Cc1ccc(C(=O)NCCn2c(N)c(C#N)c3nc4ccccc4nc32)cc1	184*[may fluoresce violet]	+	83	?	62	31
CSc1nc2cc3c(cc2n1C(=O)c1ccc(C)cc1)OCCO3	107	i	119	103	103	105
Cc1cc(Cl)c(C)c(S(=O)(=O)N2CCN(CC(=O)N3CCOCC3)CC2)c1Cl	89	+	83	96	93	95
CN(C)C(=O)COC(=O)c1ccccc1NC(=O)c1ccco1	93	+	108	101	97	98
Cc1nn(CC(=O)NCCc2ccc(Cl)cc2Cl)c(C)c1[N+](=O)[O-]	98	i	90	97	101	96
Cc1ccc(-c2c(CC(=O)O)c(C)nc3sc4c(c23)CCCC4)cc1	100	i	102	83	104	95
Cc1cc(C)c2c(N=NN3CCOCC3)[nH]nc2n1	111	i	109	151*	97	123
N=c1c(C(=O)NCc2ccco2)cc2c(=O)n3ccccc3nc2n1CC1CCCO1 (stereo unspecified)	266*[may fluoresce violet]	i	84	?	27*[may fluoresce violet]	?
CCOc1ccc2nc(SCC(=O)NCC3CCCO3)c(C#N)cc2c1 (stereo unspecified)	211*	i	112	93	99	49
CCOC(=O)C1=C(C)N=c2s/c(=C/c3ccc(OCC(=O)O)cc3)c(=O)n2C1c1ccc(SC)cc1 (stereo unspecified)	118	i	102	103	101	99
CCCNC(=O)C1(C)CCCN(C(=O)c2ccc3ccccc3c2)C1 (stereo unspecified)	.	i	.	.	.	.
Cc1ccc(C[n+]2ccccc2)cc1	100	+	95	99	99	99
S=c1[nH]nc(C2CCCCC2)n1/N=C/C=C/c1ccccc1	103	i	115	88	102	101
Cc1ccnc(NS(=O)(=O)c2ccc(NC(=O)Cc3ccccc3)cc2)n1	104	i	101	102	108	105
CN(C)C(=O)CNc1ccn2nc(-c3cccc(Cl)c3)cc2n1	.	i	.	.	.	.
Cc1ccccc1CNc1nnnn1C	84	i	105	?	50*[may fluoresce violet]	?
O=C(O)CCC(=O)Nc1ccc(S(=O)(=O)c2ccc(NC(=O)CCC(=O)O)cc2)cc1	97	i	102	105	103	151*
Cc1cc(=O)oc2c(C(=O)/C=C\c3cccs3)c(O)ccc12	92	i	152*	93	104	96
O=C(c1ccc(Cl)cc1)N1CCC(O)(CSc2ccc(Cl)cc2)CC1	106	i	94	106	101	106
CC(Oc1ccc(S(=O)(=O)N2CCCC2)cc1[N+](=O)[O-])C(=O)NC(C)c1ccccc1 (stereo unspecified)	101	i	98	106	103	111
SMILES	MEP2 TOR yeast	Myeloid diff 2	LAP4-GFP MLPCN	CIT2-GFP yeast	RPL19A TOR yeast	AGP1 TOR yeast
CCOC(=O)CC(=O)Nc1cc(Cl)ccc1O	109	i	104	108	98	109
Cc1ccc(N(Cc2cc(=O)[nH]c3ccccc23)C(=O)CCl)c(C)c1	102	i	93	95	105	96
Cc1ccc(C)c(N2CCN(CCCNC(=O)CCC(=O)N3CCOc4ccc(Cl)cc43)CC2)c1	109	.	116	118	112	120
COC(=O)NNC(=S)NCc1ccc(C)cc1	102	i	97	100	102	100
O=C(O)c1ccc(C(=O)Nc2ccc(F)cc2)cc1	101	i	99	102	103	106
O=C(O)c1ccc(SCc2ccccc2)nc1	110	i	122	96	100	105
O=C(NCCCO)c1ccc2nc(-c3ccco3)c(-c3ccco3)nc2c1	.	i	.	.	.	.
C/C(=N/NC(=O)c1cccc(Br)c1)C1CC2CCC1C2 (stereo unspecified)	92	i	108	96	96	109
C=CCc1cccc(/C=N/NC(=O)CCC(=O)Nc2ccc(F)cc2)c1O	.	+	.	.	.	.
NC(=O)N/N=C/CCc1ccccc1	104	i	110	107	106	114
COc1cc(/C=C/C(=O)OCC(=O)Nc2ccc3c(c2)OCCO3)ccc1OCC#N	104	i	107	100	101	104
CN(C)/C=C1\C=C2C(=O)c3ccccc3N2C1=O	162	+	141	124	107	112
CC1CCCC(NC(=O)CCC(=O)c2ccc(F)cc2)C1C (stereo unspecified)	98	i	94	78	95	91
Cc1ccc2oc(-c3ccc(NC(=O)c4ccncc4)cc3O)nc2c1	96	+	98	100	96	102
COc1cccc(C=C2Cc3ccccc3C2=O)c1	.	i	.	.	.	.
COc1cc(C(O)P(=O)(OCC(C)C)OCC(C)C)cc(OC)c1OC (stereo unspecified)	183*	i	89	108	.	53
COc1ccc(CCNC(=O)/C=C/C(=O)O)cc1OC	125	i	?	94	90	84
O=S(=O)(c1ccc(N2CCC(c3ccc(Cl)cc3)=N2)cc1)N(CCO)CCO	230*[may fluoresce violet]	i	91	?	55	18
COc1ccccc1[C@H]1C(c2cccc(C)c2)=NN(c2ccccc2)[C@@H]1CO	.	+	.	.	.	.
Cc1ccc(S(=O)(=O)NCCn2nc(C)nc2C)cc1	99	.	96	105	98	101
CCOc1ccc(-c2nc3n(c(=O)c2C#N)CCCS3)cc1	99	+	96	106	95	92
